PubChem BioAssay (NCATS)
Results filed as inconclusive are left out. A call without a number means that no potency is given here. Activity calls are given as the source filed them. Unless noted, calls follow the shape of the dose curve; as a rule, active = well fitted curve in the direction sought with a large enough effect; inconclusive = small, poorly fitted or top-dose-only effect, or another doubt; inactive = no such curve, though single readings can be large; an effect the other way counts as inactive or inconclusive.

Legend:
[1] = qHTS for differential inhibitors of proliferation of Plasmodium falciparum line W2 (AID 1883); settings: Potency: Plasmodium falciparum W2 proliferation inhibition;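 also: potency is read from the fitted curve at half-maximal effect; parasites grown with compound for 72 h before lysis and staining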
[2] = qHTS for differential inhibitors of proliferation of Plasmodium falciparum line HB3 (AID 1886); settings: Potency: Plasmodium falciparum HB3 proliferation inhibition;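 also: potency is read from the fitted curve at half-maximal effect; parasites grown with compound for 72 h before SYBR Green readout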
[3] = biological target: Ferritin light chain (Equus caballus) (UniProt P02791); assay: qHTS Validation Assay for Identification of Novel General Anesthetics (AID 2323)
Procedure, shortened: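 Apoferritin from horse spleen (10 uM) was mixed with 1-aminoanthracene at 50% saturation in PBS, then compounds were added. After 10 min at room temperature, fluorescence was read (ex 380 nm, em 535 nm) and normalized to free-probe and complex controls.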

[4] = biological target: ATP-dependent DNA helicase Q1 (Homo sapiens) (UniProt P46063); assay: qHTS Validation Assay for Inhibitors of RecQ-Like Dna Helicase 1 (RECQ1) (AID 2353)
Procedure, shortened: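 50 nM RECQ1T1 preincubated 15 min with compound in Tris pH 8.0 buffer with MgCl2, DTT, Tween-20 and 2.5 ug/ml poly(dI-dC); started with 200 nM TAMRA/BHQ-2 forked duplex and 2 mM ATP. Unwinding read as fluorescence (525/598 nm), two reads 2 h apart.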

[5] = Quantitative high throughput screen for delayed death inhibitors of the malarial parasite plastid, 48 hour incubation (AID 488752); also: potency is read from the fitted curve at half-maximal effect; nearly all actives have a fitted effect of over 65% in size
Procedure, shortened: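 Erythrocytes infected with firefly luciferase-expressing P. falciparum (2% hematocrit, 0.1% parasitemia) cultured with compound for 48 h at 37 C, 5% CO2, in RPMI 1640/0.5% Albumax. Growth inhibition read as loss of luminescence.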

[6] = biological target: M-phase phosphoprotein 8 (Homo sapiens) (UniProt Q99549); assay: qHTS Validation Assay for Inhibitors for MPP8 Chromodomain Interactions with Methylated Histone Tails (AID 488949);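 also: AlphaScreen signal from MPP8 chromodomain bound to biotinylated H3K9me3 peptide; top concentration of the series differs between compounds; nearly all actives have a fitted effect of over 55% in size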
Procedure, shortened: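 Disruption of the preformed MPP8–trimethyl-H3K9 peptide complex (both 50 nM, 30 min, RT) is measured after 30 min compound exposure, using AlphaScreen proximity beads; aurintricarboxylic acid titration serves as plate control.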

[7] = biological target: Transient receptor potential cation channel subfamily V member 1 (Homo sapiens) (UniProt Q8NER1); assay: HTS Assay for Compounds that Act as Enhancers of the Vanilloid Receptor 1 (AID 488979)
Procedure, shortened: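 TRPV1 cells loaded with Fluo-8 calcium dye; compound added and Ca2+ signal (ex 480/em 520 nm) followed 3 min, then capsaicin at EC20 added and read 2 more min to detect enhancement.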

[8] = biological target: Thyrotropin receptor (Homo sapiens) (UniProt P16473); assay: qHTS Assay for Antagonists of the Thyroid Stimulating Hormone Receptor (AID 488980)
Procedure, shortened: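 Cells expressing human TSHR (HEK293) are dispensed in HBSS/HEPES containing 70 uM RO 20-1724, compound is added, then TSH at EC80 (4 nM final). Antibody in lysis buffer follows, 30 minutes at room temperature before HTRF detection.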

[9] = biological target: Thyrotropin-releasing hormone receptor (Homo sapiens) (UniProt P34981); assay: qHTS for Small Molecule Agonists and Allosteric Enhancers of Human TRH Receptor: Validation Screen for Agonists (AID 493127;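 active = calcium activation more than 3 SD above the typical response in the agonist read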); settings: TRH receptor agonist cell assay; at 2 µM; stronger effect = higher value
Procedure, shortened: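 TRHR cells loaded with fluo-8 calcium dye; FDSS kinetic fluorescence (Ex 480/Em 530) read at 1 s/cycle after 23 nL compound addition. Agonist-mode calcium response recorded before the 10 nM TRH (EC20) addition.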

[10] = biological target: Galactokinase (Homo sapiens) (UniProt P51570); assay: qHTS Validation Assay for Inhibitors of Human Galactokinase (GALK) (AID 493189)
Procedure, shortened: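 Compounds were pin-transferred into ATP buffer, then GALK-galactose mix was added (final 5 nM enzyme, 100 uM galactose, 35 uM ATP). After 1 h at room temperature, remaining ATP was measured luminescently.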

[11] = Validation screen for small molecules that induce DNA re-replication in SW480 colon adenocarcinoma cells (AID 504364)
Procedure, shortened: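 SW480 cells (250/well) exposed 48 h at 37 C, 5% CO2, then Hoechst-stained 40 min. Nuclear DNA content imaged by fluorescence scanning (405 nm excitation, 500-530 nm emission); re-replication scored as increased nuclei with elevated intensity.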

[12] = biological target: DNA dC->dU-editing enzyme APOBEC-3G (Homo sapiens) (UniProt Q9HC16); assay: qHTS for inhibitors of Vif-A3G interactions: Validation (AID 588379)
Procedure, shortened: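 HeLa cells stably expressing Vif and A3G-eYFP, 700 cells/well, incubated overnight at 37 deg C, then exposed to compound overnight at 37 deg C. Inhibition of Vif-mediated degradation read as increased yellow fluorescence (Ex 488/Em 500-530) by laser-scanning cytometry.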

[13] = biological target: Voltage-gated inwardly rectifying potassium channel KCNH2 (Homo sapiens) (UniProt Q12809); assay: qHTS Assay for Small Molecule Inhibitors of the Human hERG Channel Activity (AID 588834);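 also: top concentration of the series differs between compounds; lower thallium flux fluorescence means stronger hERG block; nearly all actives have a fitted effect of over 50% in size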
Procedure, shortened: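 Measured: FluxOR fluorescence after thallium stimulation in U2OS cells transduced with hERG by baculovirus. Compounds pre-incubated around 10 min; medium Opti-MEM with 2% FCS. AC50 from Hill equation.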

[14] = qHTS profiling for inhibitors of Plasmodium falciparum (3D7) proliferation (AID 743322);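 also: infected erythrocytes exposed to compound for 72 h before lysis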; settings: P. falciparum 3D7 proliferation; at 28.7 µM (top of the series)
Procedure, shortened: (§1)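 Erythrocytes infected with P. falciparum (0.3% parasitemia, 2.5% hematocrit) incubated with compounds 72 h at 37 C, 5% CO2. Lysis with saponin/Triton buffer containing SYBR Green I, overnight at room temperature in the dark; DNA fluorescence (485/535 nm) normalised to 0.29 uM artemisinin and DMSO.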

[15] = qHTS profiling for inhibitors of Plasmodium falciparum (DD2) proliferation (AID 743323; call rule not given here); settings: lower = more inhibition; at 28.7 µM (top of the series)
Procedure, shortened: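 Parasite DNA quantified by SYBR Green fluorescence (ex 485, em 535 nm) after saponin/Triton lysis and overnight dark incubation. Cultures: 0.3% parasitemia, 2.5% hematocrit, 72 h, 37 C; data scaled between DMSO and 0.29 uM artemisinin.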

[16] = qHTS profiling for inhibitors of Plasmodium falciparum (HB3) proliferation (AID 743324); settings: Plasmodium falciparum HB3 blood-stage proliferation; at 28.7 µM (top of the series)
Procedure, shortened: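 P. falciparum HB3 grown in erythrocytes (0.3% parasitemia, 2.5% hematocrit final) with compound for 72 h at 37 C, 5% CO2. Parasite DNA detected by SYBR Green after saponin/triton lysis overnight; normalized to 0.29 uM artemisinin and DMSO.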

[17] = qHTS profiling of the MIPE4 collection as inhibitors of Plasmodium falciparum (3D7) proliferation (AID 743344; call rule not given here); settings: P. falciparum 3D7 in erythrocytes, SYBR Green DNA fluorescence, 72 h; at 28.5 µM (top of the series)
Procedure, shortened: as §1

[18] = qHTS profiling of the MIPE4 collection as inhibitors of Plasmodium falciparum (DD2) proliferation (AID 743345; call rule not given here); settings: P. falciparum Dd2 in erythrocytes, SYBR Green DNA, 72 h; at 28.5 µM (top of the series)
Procedure, shortened: as §1

[19] = qHTS profiling of the MIPE4 collection as inhibitors of Plasmodium falciparum (DD2) proliferation (Rep 2) (AID 743346; call rule not given here); settings: P. falciparum Dd2 in erythrocytes, SYBR Green DNA, 72 h; at 28.5 µM (top of the series)
Procedure, shortened: as §1

[20] = qHTS profiling of the MIPE4 collection as inhibitors of Plasmodium falciparum (HB3) proliferation (AID 743347; call rule not given here); settings: P. falciparum HB3 in erythrocytes, SYBR Green DNA, 72 h; at 28.5 µM (top of the series)
Procedure, shortened: as §1

[21] = system: Zika virus NS2B-NS3 protease; assay: Primary screen GU AMC qHTS for Zika virus inhibitors (AID 1347154); also: nearly all actives have a fitted effect of over 70% in size
Procedure, shortened: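 Unlinked Zika NS2B hydrophilic domain–NS3 protease complex at 25 nM in 10 mM Tris-HCl pH 8.0, 0.01% Tween 20, with an AMC peptide substrate. Fluorescence change (340/450 nm) over 15 min at room temperature, normalized to controls, fitted to 4-parameter Hill.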

[22] = Primary qHTS for small molecule stabilizers of the endoplasmic reticulum resident proteome: Secreted ER Calcium Modulated Protein (SERCaMP) assay (AID 1508630)
Procedure, shortened: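 GLuc-SERCaMP-expressing SH-SY5Y cells, pretreated 16 h with compound, are challenged with thapsigargin to empty ER calcium stores; after 4 h, coelenterazine is added directly to the medium and luminescence is imaged.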

Sequence of Ferritin light chain (Equus caballus) (P02791 2-175 limits assumed): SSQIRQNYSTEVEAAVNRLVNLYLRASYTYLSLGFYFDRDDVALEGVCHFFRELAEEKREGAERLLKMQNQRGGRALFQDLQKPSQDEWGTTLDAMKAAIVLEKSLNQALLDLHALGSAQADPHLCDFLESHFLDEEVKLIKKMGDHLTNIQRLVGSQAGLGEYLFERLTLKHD
Sequence of Voltage-gated inwardly rectifying potassium channel KCNH2 (Homo sapiens) (Q12809 whole entry, looked up): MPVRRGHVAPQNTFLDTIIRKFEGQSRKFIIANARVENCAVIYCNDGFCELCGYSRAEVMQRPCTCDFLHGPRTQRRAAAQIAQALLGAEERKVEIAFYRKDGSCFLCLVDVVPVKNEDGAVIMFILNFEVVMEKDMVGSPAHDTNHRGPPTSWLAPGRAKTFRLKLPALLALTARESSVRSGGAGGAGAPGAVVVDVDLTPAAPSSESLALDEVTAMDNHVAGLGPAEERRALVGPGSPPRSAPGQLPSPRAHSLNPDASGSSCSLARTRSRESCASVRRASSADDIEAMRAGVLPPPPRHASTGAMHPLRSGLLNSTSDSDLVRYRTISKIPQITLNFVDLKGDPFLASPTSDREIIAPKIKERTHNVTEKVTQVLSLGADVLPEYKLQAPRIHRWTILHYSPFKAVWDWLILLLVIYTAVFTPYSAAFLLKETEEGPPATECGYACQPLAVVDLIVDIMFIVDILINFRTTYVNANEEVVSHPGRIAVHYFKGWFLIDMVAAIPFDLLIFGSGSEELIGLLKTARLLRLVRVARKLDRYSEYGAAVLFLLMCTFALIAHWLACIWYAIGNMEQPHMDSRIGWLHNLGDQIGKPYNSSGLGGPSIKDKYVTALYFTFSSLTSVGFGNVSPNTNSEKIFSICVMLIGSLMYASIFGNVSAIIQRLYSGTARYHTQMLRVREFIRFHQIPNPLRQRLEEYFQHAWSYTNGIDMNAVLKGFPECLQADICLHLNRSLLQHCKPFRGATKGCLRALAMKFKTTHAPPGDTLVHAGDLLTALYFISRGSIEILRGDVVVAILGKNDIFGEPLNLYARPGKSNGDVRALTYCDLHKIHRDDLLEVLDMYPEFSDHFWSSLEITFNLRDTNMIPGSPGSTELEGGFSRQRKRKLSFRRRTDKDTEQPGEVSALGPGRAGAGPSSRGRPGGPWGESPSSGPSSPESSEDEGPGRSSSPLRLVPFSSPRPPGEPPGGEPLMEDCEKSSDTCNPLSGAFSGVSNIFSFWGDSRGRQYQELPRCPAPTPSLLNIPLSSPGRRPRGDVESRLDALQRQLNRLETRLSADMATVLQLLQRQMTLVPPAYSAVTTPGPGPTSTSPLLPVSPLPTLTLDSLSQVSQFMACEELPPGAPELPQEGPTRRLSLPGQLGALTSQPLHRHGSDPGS
Sequence of Thyrotropin receptor (Homo sapiens) (P16473 whole entry, looked up): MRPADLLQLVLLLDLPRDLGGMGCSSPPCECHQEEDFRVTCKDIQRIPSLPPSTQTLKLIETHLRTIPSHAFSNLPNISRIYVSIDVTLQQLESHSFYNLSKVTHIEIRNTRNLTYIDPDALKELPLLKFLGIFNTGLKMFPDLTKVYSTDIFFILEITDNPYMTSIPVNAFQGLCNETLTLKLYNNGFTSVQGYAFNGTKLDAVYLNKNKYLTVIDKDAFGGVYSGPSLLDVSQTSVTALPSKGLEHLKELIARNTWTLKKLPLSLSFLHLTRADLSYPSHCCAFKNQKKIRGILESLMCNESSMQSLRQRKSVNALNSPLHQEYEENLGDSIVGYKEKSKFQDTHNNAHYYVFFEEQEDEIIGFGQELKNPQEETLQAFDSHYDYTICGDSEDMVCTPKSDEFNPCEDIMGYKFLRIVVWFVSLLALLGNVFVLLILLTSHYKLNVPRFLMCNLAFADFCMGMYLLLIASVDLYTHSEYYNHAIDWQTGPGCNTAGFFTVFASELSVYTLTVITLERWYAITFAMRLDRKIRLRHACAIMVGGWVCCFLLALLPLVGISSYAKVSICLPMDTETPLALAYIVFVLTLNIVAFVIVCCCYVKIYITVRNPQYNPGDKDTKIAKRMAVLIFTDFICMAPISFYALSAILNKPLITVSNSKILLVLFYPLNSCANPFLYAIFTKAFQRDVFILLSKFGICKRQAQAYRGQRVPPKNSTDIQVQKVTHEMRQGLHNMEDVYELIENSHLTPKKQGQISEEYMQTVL
Sequence of DNA dC->dU-editing enzyme APOBEC-3G (Homo sapiens) (Q9HC16 whole entry, looked up): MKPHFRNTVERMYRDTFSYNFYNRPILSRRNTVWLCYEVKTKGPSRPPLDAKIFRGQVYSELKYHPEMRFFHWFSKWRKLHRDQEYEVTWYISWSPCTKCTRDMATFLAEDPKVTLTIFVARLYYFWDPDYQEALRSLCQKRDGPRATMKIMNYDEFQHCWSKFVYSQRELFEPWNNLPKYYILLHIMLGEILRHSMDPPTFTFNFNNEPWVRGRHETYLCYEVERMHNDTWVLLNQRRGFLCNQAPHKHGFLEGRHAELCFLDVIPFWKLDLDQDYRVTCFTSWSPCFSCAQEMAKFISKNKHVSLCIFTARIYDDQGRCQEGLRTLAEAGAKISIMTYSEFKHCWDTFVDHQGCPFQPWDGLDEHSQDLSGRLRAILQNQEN
Sequence of Transient receptor potential cation channel subfamily V member 1 (Homo sapiens) (Q8NER1 whole entry, looked up): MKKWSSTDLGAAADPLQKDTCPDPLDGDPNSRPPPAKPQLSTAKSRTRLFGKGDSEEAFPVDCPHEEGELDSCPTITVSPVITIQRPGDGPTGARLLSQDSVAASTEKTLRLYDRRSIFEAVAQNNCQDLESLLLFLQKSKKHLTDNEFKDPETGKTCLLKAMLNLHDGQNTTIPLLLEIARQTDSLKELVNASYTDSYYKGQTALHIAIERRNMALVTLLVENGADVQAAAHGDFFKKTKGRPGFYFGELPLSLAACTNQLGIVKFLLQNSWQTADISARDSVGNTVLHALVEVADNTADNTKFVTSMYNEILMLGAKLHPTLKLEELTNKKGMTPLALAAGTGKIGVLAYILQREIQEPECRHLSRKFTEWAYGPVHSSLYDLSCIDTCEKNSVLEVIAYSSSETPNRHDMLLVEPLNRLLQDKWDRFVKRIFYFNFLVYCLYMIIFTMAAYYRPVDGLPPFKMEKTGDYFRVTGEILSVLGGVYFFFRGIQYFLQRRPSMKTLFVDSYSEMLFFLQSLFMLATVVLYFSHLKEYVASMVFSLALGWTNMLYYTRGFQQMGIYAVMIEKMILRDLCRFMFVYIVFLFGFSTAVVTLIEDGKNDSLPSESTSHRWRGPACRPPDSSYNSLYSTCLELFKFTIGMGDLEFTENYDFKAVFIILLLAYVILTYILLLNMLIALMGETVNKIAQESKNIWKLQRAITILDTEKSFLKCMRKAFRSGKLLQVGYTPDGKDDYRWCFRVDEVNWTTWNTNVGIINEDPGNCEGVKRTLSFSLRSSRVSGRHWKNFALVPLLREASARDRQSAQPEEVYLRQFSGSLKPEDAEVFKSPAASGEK
Sequence of Thyrotropin-releasing hormone receptor (Homo sapiens) (P34981 whole entry, looked up): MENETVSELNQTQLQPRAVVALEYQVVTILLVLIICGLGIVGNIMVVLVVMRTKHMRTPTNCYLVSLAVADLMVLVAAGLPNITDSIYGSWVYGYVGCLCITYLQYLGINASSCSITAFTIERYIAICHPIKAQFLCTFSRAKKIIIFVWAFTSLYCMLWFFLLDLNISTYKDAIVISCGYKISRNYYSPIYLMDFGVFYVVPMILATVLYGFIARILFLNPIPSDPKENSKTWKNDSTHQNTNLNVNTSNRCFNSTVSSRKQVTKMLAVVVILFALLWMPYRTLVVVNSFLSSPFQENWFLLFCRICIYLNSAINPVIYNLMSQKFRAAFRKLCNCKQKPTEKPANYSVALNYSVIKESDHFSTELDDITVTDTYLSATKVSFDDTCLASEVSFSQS
Sequence of Galactokinase (Homo sapiens) (P51570 whole entry, looked up): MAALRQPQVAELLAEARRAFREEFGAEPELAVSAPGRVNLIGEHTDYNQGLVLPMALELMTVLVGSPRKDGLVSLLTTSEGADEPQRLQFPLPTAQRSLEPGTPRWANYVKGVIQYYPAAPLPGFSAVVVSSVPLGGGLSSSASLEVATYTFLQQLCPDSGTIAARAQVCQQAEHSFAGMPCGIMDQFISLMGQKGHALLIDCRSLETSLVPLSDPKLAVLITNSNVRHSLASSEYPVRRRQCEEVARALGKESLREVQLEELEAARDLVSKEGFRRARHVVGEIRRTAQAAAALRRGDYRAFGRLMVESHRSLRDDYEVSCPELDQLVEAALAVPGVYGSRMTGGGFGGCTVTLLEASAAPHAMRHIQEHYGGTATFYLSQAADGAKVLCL
Sequence of ATP-dependent DNA helicase Q1 (Homo sapiens) (P46063 whole entry, looked up): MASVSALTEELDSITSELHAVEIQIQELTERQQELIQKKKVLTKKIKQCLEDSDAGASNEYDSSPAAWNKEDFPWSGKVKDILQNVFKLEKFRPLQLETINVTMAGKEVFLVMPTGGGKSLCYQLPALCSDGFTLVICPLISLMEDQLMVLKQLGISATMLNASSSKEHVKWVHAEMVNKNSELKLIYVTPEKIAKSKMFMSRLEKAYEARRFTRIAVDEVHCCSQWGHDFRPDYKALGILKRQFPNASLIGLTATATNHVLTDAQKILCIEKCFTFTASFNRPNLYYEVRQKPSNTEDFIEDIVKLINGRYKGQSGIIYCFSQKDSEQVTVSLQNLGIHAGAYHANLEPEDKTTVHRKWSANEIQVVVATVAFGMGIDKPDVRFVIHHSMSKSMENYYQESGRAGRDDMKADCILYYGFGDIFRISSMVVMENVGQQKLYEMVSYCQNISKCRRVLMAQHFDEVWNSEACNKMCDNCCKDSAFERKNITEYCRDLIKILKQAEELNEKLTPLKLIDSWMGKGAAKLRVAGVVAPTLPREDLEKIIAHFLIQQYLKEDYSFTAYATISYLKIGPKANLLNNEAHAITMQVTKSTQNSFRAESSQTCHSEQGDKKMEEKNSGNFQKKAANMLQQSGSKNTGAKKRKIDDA

COc1cc2c(cc1C(F)(F)F)N(C(=O)Nc1cc(F)cc(-c3cccnc3)c1)CC2
Potency [1]: 2.24 µM (active)
Potency [2]: 1.26 µM (active)
outcome [3]: inactive
Potency [4]: inactive
Potency [5]: 2.94 µM (active)
Potency [6]: inactive
outcome [7]: inactive
outcome [8]: inactive
activation [9]: 5.25% (inactive)
outcome [10]: inactive
outcome [11]: inactive
Potency [12]: inactive
Potency [13]: inactive
remaining parasite growth % (stronger effect = lower value) [14]: -1.39%
activity, percent of control [15]: 5.68%
remaining proliferation (% of control), lower = more inhibition [16]: -0.36%
parasite growth, % of DMSO control [17]: 6.27%
parasite growth remaining, % of DMSO control (lower = more inhibition) [18]: 15.3%
parasite growth, % of control (lower = inhibition) [19]: 34.1%
growth, % of control [20]: 3.34%
Potency [21]: inactive
Potency [22]: inactive
